Our source for the outcome and AC50 values is PubChem BioAssay (EPA / NIEHS).

By AC50 is commonly meant the midpoint of the concentration-response curve, whichever way the signal moves.

What all share (conditions): mRNA level, 48 h; actives raise or lower the signal
Read-out in experiment [1]: ATP-citrate lyase (ACLY), ACLY (gene 47)
In words: LTEA_HepaRG_ACLY: Life Technologies and Expression Analysis (LTEA) Assay for ATP-citrate lyase (ACLY) using HepaRG (AID 2283466). The method in brief: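 ACLY mRNA quantified by qRT-PCR on Fluidigm arrays against three housekeeping genes, after 48 h chemical treatment of HepaRG cells (top concentration 100 uM, half-log steps, 0.5% DMSO vehicle). Up- or down-regulation fitted relative to DMSO.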

Read-out in experiment [2]: Peroxisomal acyl-coenzyme A oxidase 1 (ACOX1) gene, ACOX1 (gene 51)
Put plainly: LTEA_HepaRG_ACOX1: Life Technologies and Expression Analysis (LTEA) Assay for Peroxisomal acyl-coenzyme A oxidase 1 (ACOX1) gene using HepaRG (AID 2283467). The method in brief:
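ACOX1 transcript levels were quantified by TaqMan qRT-PCR against three housekeeping genes after 48 h chemical exposure of differentiated human HepaRG cells. Exposure used eight half-log steps topping at 100 uM, 0.5% DMSO vehicle, in duplicate. Bidirectional curve fits were made relative to DMSO.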

Read-out in experiment [3]: Alkaline Phosphatase, Placental (ALPP) gene, ALPP (gene 250)
In words: LTEA_HepaRG_ALPP: Life Technologies and Expression Analysis (LTEA) Assay for Alkaline Phosphatase, Placental (ALPP) gene using HepaRG (AID 2283468).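 As to AC50: differentiated human HepaRG liver cells in serum-free induction medium.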 The method in brief: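 ALPP transcript level, measured by qRT-PCR and normalized to three housekeeping genes (ACTB, GAPDH, POLR2A), after 48 h dosing of differentiated HepaRG in serum-free induction medium. Top concentration 100 uM with half-log dilutions (8 points, 0.5% DMSO, duplicates); bidirectional fitting relative to DMSO.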

Read-out in experiment [4]: Bcl-2 (BAD) gene, BAD (gene 572)
Put plainly: LTEA_HepaRG_BAD: Life Technologies and Expression Analysis (LTEA) Assay for Bcl-2 (BAD) gene using HepaRG (AID 2283469). The procedure, abridged:
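Read-out: qRT-PCR of BAD mRNA, normalized to three housekeeping genes. Human HepaRG cultures got 48 h chemical exposure in 0.5% DMSO, duplicate eight-point half-log series topping at 100 uM. Gain or loss of signal fitted versus DMSO vehicle.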

Read-out in experiment [5]: Bcl-2 (BAX) gene, BAX (gene 581)
Put plainly: LTEA_HepaRG_BAX: Life Technologies and Expression Analysis (LTEA) Assay for Bcl-2 (BAX) gene using HepaRG (AID 2283470). The procedure, abridged:
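qRT-PCR read-out of BAX mRNA, normalized to three housekeeping genes, after 48 h chemical exposure of human HepaRG cells in serum-free induction medium; eight-point half-log series, top 100 uM, 0.5% DMSO vehicle; bidirectional fit versus DMSO.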

Read-out in experiment [6]: adenosine kinase (ADK) gene, ADK (gene 132)
In words: LTEA_HepaRG_ADK: Life Technologies and Expression Analysis (LTEA) Assay for adenosine kinase (ADK) gene using HepaRG (AID 2283471). The method in brief:
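HepaRG (human liver), 48 h chemical exposure, 8-pt half-log series, top 100 uM, 0.5% DMSO vehicle. Readout: ADK mRNA by qRT-PCR vs housekeeping genes; bidirectional curve fit relative to DMSO baseline.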

Read-out in experiment [7]: Alpha-fetoprotein (AFP) gene, AFP (gene 174)
Put plainly: LTEA_HepaRG_AFP: Life Technologies and Expression Analysis (LTEA) Assay for Alpha-fetoprotein (AFP) gene using HepaRG (AID 2283472). The method in brief:
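qRT-PCR (Fluidigm TaqMan) readout of AFP transcript, normalized to three housekeeping genes, fitted bidirectionally against 0.5% DMSO baseline. HepaRG cells received chemicals for 48 h in serum-free induction medium, top concentration 100 uM, half-log steps.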

Read-out in experiment [8]: BCL2L11 (gene 10018)
In words: LTEA_HepaRG_BCL2L11: Life Technologies and Expression Analysis (LTEA) Assay for Bcl-2 (BCL2L11) gene using HepaRG (AID 2283473). The method in brief:
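BCL2L11 transcript levels are measured by Fluidigm qRT-PCR, normalized to three housekeeping genes. HepaRG cultures were plated 48 h, then treated 48 h with test chemical (top 100 uM, half-log, 0.5% DMSO vehicle); curves were fitted bidirectionally against DMSO.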

Read-out in experiment [9]: Apolipoprotein A-V (APOA5) gene, APOA5 (gene 116519)
In words: LTEA_HepaRG_APOA5: Life Technologies and Expression Analysis (LTEA) Assay for Apolipoprotein A-V (APOA5) gene using HepaRG (AID 2283474). The procedure, abridged:
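APOA5 transcript levels were quantified by qRT-PCR, normalized to three housekeeping genes, after 48 h chemical treatment of HepaRG cells (8 points, 100 uM maximum, half-log steps, 0.5% DMSO). Curves fitted in both directions against vehicle.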

Read-out in experiment [10]: Apoptosis regulator Bcl-2 (Homo sapiens) (UniProt P10415)
Put plainly: LTEA_HepaRG_BCL2: Life Technologies and Expression Analysis (LTEA) Assay for Bcl-2 gene using HepaRG (AID 2283475).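 Also: BCL2 transcript by TaqMan qRT-PCR normalised to ACTB GAPDH and POLR2A.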 The procedure, abridged:
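qRT-PCR read-out (Fluidigm TaqMan) of BCL2 transcript, normalised to three housekeeping genes, after 48 h chemical exposure of HepaRG cells; 8-point half-log series, top 100 uM, 0.5% DMSO vehicle. Gain or loss of signal fitted relative to DMSO baseline.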

Calls of active or inactive are those of the source. The calls were made as follows: active = hit-call score of the fitted dose curve at least 0.9, where 1 is the maximum; inactive = score below 0.9.

Chain of Apoptosis regulator Bcl-2 (Homo sapiens) (P10415 whole entry, looked up): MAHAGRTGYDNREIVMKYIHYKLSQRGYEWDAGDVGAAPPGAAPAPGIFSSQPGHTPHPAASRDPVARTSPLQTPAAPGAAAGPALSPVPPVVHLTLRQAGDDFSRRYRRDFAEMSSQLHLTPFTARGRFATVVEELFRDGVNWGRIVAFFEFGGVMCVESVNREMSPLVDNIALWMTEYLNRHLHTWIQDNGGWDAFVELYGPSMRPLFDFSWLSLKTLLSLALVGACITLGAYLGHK

As for `COc1ccc(C(=CC(=O)N2CCOCC2)c2ccc(Cl)cc2)cc1OC`, the molecule was called inactive in [1], in experiment [2], in experiment [3], in experiment [4], in experiment [5] and in [6]. Also, the molecule was called inactive in experiment [7], in [8], in experiment [9] and in experiment [10].

`C=C(C)[C@H]1Cc2c(ccc3c2O[C@@H]2COc4cc(OC)c(OC)cc4[C@@H]2C3=O)O1`: the molecule was called inactive in experiment [1], in [4] and in [6]. Also, the AC50 is 11.7 µM (active) in [2]; 0.384 µM (active) in [3]; 6.55 µM (active) in [5]; 0.985 µM (active) in experiment [7]; 1.07 µM (active) in [8]; 12.9 µM (active) in experiment [9]. In experiment [10], the AC50 was 2.94 µM (active).

On to `O=C(O)c1cc(Oc2ccc(C(F)(F)F)cc2Cl)ccc1[N+](=O)[O-]`, for which the outcome in [1], in experiment [3], in [4], in experiment [5], in experiment [6] and in [7] was inactive. Also, the result in [8], in [9] and in experiment [10] was inactive. The AC50 in experiment [2] is 28.4 µM (active).

With `N#CSCSC#N`, the result in experiment [1], in experiment [2], in experiment [4], in experiment [6], in experiment [9] and in experiment [10] was inactive. Also, the AC50 in experiment [3] was 12.5 µM (active); in experiment [5], 50 µM (active); in experiment [7], 80.2 µM (active); in [8] it was 78.8 µM (active).

Consider `CCC(=O)Nc1ccc(Cl)c(Cl)c1`, for which the outcome in experiment [1], in [2], in experiment [4], in [5], in experiment [6] and in experiment [7] was inactive. For the same molecule, the molecule was called inactive in experiment [8], in experiment [9] and in experiment [10]. Further, in [3], the concentration at half-maximal activity (AC50) was 50 µM (active).

Take `COP(=O)(OC)SCn1c(=O)oc2cc(Cl)cnc21`: the result in experiment [1], in experiment [2], in experiment [3], in [4], in experiment [5] and in experiment [6] was inactive. Besides, the outcome in [7] was inactive. For the same molecule, the figures for the AC50 in experiment [8], in [9] and in experiment [10] were 50 µM (active), 0.282 µM (active) and 50 µM (active), respectively.

In the case of `CCCCN(CC)c1c([N+](=O)[O-])cc(C(F)(F)F)cc1[N+](=O)[O-]`, the result in [1], in experiment [2], in experiment [3], in experiment [4], in [5] and in [6] was inactive. Besides, the molecule was called inactive in [7], in experiment [8], in experiment [9] and in experiment [10].

With `CCCOCC(=Nc1ccc(Cl)cc1C(F)(F)F)n1ccnc1`, the AC50 in [1] was 88.6 µM (active); in experiment [2] it was 72.2 µM (active); in experiment [3] it was 15.8 µM (active); in [5], 21.7 µM (active); in [6] it was 78.5 µM (active); in experiment [7], 15.8 µM (active). In addition, the molecule was classed as inactive in experiment [4], in [8], in [9] and in [10].

As for `Cc1nn(-c2cc(NS(C)(=O)=O)c(Cl)cc2Cl)c(=O)n1C(F)F`, the molecule was called inactive in experiment [1], in experiment [2], in experiment [3], in experiment [4], in [5] and in [6]. For the same molecule, the call in [7], in experiment [8], in [9] and in experiment [10] was inactive.

For the molecule `CCCSP(=O)(OCC)Oc1ccc(Br)cc1Cl` (stereo not given), the molecule was classed as inactive in experiment [1], in experiment [2], in experiment [3], in [4], in experiment [5] and in [6]. Also, the result in [7], in experiment [8], in [9] and in experiment [10] was inactive.

As to `CSc1nnc(C(C)(C)C)c(=O)n1N`, the call in experiment [1], in [2], in experiment [3], in experiment [4], in experiment [5] and in experiment [6] was inactive. Moreover, the call in experiment [7], in [8], in experiment [9] and in [10] was inactive.

As to `CCCCOC(=O)[C@@H](C)Oc1ccc(Oc2ccc(C#N)cc2F)cc1`, the molecule was called inactive in experiment [1], in experiment [3], in [4], in experiment [5], in [6] and in [7]. For the same molecule, the molecule was classed as inactive in experiment [8], in [9] and in experiment [10]. Moreover, the AC50 in experiment [2] was 39.7 µM (active).

As to `CC(=NC#N)N(C)Cc1ccc(Cl)nc1`, the call in experiment [1], in [2], in experiment [3], in experiment [4], in experiment [5] and in [6] was inactive. Further, the molecule was called inactive in experiment [7], in [8], in experiment [9] and in experiment [10].

On to `CC(C)N(C(=O)SCC(Cl)=C(Cl)Cl)C(C)C`, for which the call in [1], in experiment [2], in experiment [3], in experiment [4], in experiment [5] and in experiment [6] was inactive. The molecule was classed as inactive in experiment [7], in [8], in experiment [9] and in experiment [10].

For `COP(=O)(OC)C(O)C(Cl)(Cl)Cl` (stereo not given), the call in experiment [1], in experiment [2], in experiment [4], in [5], in experiment [6] and in experiment [7] was inactive. In addition, the call in [8], in experiment [9] and in experiment [10] was inactive. For the same molecule, in experiment [3], the AC50 is 0.0572 µM (active).

As for `CCc1cnc(C2=NC(C)(C(C)C)C(=O)N2)c(C(=O)O)c1` (stereo not given), the outcome in experiment [1], in experiment [2], in experiment [3], in experiment [4], in experiment [5] and in experiment [6] was inactive. For the same molecule, the result in experiment [7], in experiment [8], in experiment [9] and in experiment [10] was inactive.

For `CCOP(=S)(OCC)SCCSCC`, the molecule was called inactive in experiment [1], in [2], in [3], in experiment [4], in experiment [5] and in experiment [6]. The call in experiment [7], in experiment [8], in [9] and in experiment [10] was inactive.

As to `CC(C)[C@H](C(=O)O[C@H](C#N)c1cccc(Oc2ccccc2)c1)c1ccc(Cl)cc1`, the molecule was called inactive in [1], in experiment [2], in experiment [3], in experiment [4], in [5] and in experiment [6]. Moreover, the molecule was classed as inactive in [8], in [9] and in [10]. The AC50 in experiment [7] is 24.7 µM (active).
